Here are results for seven molecules from PubChem BioAssay.

The source made the active and inactive calls. Unless noted, the rule behind the calls is not given here.

Assay [1] is described as follows: compound effects on lung adenocarcinoma cell viability – A549, calcein-AM fluorescence, 48 h, basal, profiling panel (AID 1162). Note: test concentration not given here. As to conditions: higher = more signal.
Assay [2] can be described thus: compound effects on differentiated 3T3-L1 adipocyte viability – cell-based, 3T3-L1 adipocytes, calcein-AM fluorescence, 48 h, basal, profiling panel (AID 1163). Note: test concentration not given here. The note with it: 3T3-L1 adipocytes viability, higher = more signal.
Assay [3] can be described thus: compound effects on hepatocellular carcinoma cell viability – HepG2, calcein-AM fluorescence, 48 h, basal, profiling panel (AID 1164). Note: test concentration not given here. The note with it: higher = more signal.
A short description of assay [4]: compound effects on multiple myeloma cell viability – MM1S, calcein-AM fluorescence, 48 h, basal, profiling panel (AID 1165).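 Note: viability of MM1S multiple myeloma cells under basal unstimulated conditions; test concentration not given here.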 The note with it: higher = more signal.
Assay [5] can be described thus: calcein-AM signal in unstimulated myeloma cells – cell-based, calcein-AM fluorescence, 48 h, PK04 Diversity Set, profiling panel (AID 1166).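 Note: cells grown under basal conditions without added stimulus; test concentration not given here.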 The note with it: RPMI8226 myeloma viability, higher = more signal.
The nature of assay [6]: JC-1 mitochondrial signal, unstimulated HepG2 cells – cell-based, JC-1 fluorescence, 24 h, 100 nL compound, profiling panel (AID 1167). Note: test concentration not given here. As to conditions: HepG2 mitochondrial potential, higher = more signal.
Assay [7] in a line: JC-1 mitochondrial signal, unstimulated adipocytes – cell-based, JC-1 fluorescence, 3T3-L1 adipocytes, 24 h, 100 nL compound, profiling panel (AID 1168). Note: test concentration not given here. As to conditions: JC-1 mitochondrial fluorescence, higher = more signal, called active from +8 up or from −8 down.
Assay [8] can be described thus: JC-1 mitochondrial signal, unstimulated myeloma cells – cell-based, JC-1 fluorescence, RPMI8226, 24 h, 100 nL compound, profiling panel (AID 1169). Note: test concentration not given here. As to conditions: JC-1 mitochondrial potential fluorescence, higher = more signal.
A short description of assay [9]: JC-1 mitochondrial signal, unstimulated MM1S myeloma – cell-based, JC-1 fluorescence, 24 h, 100 nL compound, profiling panel (AID 1170). Note: test concentration not given here. The note with it: MM1S mitochondrial potential, higher = more signal.
A short description of assay [10]: resazurin metabolic signal in A549 cells – cell-based, resazurin fluorescence, 24 h, PK04 Diversity Set, profiling panel (AID 1171). Note: test concentration not given here. The note with it: A549 viability, higher = more signal, called active from +8 up or from −8 down. (In general: The colour change of resazurin is a common sign of viable cells or microbes.)
A short description of assay [11]: resazurin metabolic signal in HepG2 cells – cell-based, resazurin fluorescence, 24 h, PK04 Diversity Set, profiling panel (AID 1172). Note: test concentration not given here. As to conditions: HepG2 viability, higher = more signal.
The nature of assay [12]: budding yeast growth changes without added modifier – OD600, strain BY4716, 24 h, basal condition, primary screen (AID 1173). As to conditions: S. cerevisiae BY4716 growth, OD600, 24 h; higher = more signal, called active from +8 up or from −8 down.
Assay [13] can be described thus: viability profiling in MM1S myeloma cells – cell-based, resazurin fluorescence, basal, 24 h, PK04 Diversity Set, profiling panel (AID 1174). Note: test concentration not given here. The note with it: higher = more signal, called active from +8 up or from −8 down.
In assay [14] the target is Dihydroorotate dehydrogenase (quinone), mitochondrial (Plasmodium falciparum (isolate 3D7)) (UniProt Q08210). Description: inhibition of P. falciparum DHODH – biochemical, C-terminal His tag, absorbance 600 nm, primary screen (AID 1175).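 Note: recombinant parasite enzyme with a five histidine tag at its C terminus; test concentration not given here.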 The note with it: PfDHODH enzyme, DCIP absorbance 600 nm; higher = more signal, called active from +8 up or from −8 down.
Chain of Dihydroorotate dehydrogenase (quinone), mitochondrial (Plasmodium falciparum (isolate 3D7)) (Q08210 whole entry, looked up): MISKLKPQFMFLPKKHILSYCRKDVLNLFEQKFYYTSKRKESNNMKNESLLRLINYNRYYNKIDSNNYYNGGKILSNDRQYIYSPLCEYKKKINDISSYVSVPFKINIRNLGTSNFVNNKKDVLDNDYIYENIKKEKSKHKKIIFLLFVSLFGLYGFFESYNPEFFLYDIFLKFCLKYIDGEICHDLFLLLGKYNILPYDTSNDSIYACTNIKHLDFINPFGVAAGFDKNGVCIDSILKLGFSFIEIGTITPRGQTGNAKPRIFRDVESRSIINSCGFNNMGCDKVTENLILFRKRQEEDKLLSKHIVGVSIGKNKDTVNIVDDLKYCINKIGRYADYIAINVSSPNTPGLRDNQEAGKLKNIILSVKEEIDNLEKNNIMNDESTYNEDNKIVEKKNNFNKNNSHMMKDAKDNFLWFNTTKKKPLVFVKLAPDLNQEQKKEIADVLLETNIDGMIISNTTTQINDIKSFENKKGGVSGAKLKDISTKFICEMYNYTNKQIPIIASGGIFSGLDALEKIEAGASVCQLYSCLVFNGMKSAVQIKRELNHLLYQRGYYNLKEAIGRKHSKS
Assay [15] can be described thus: inhibition of PAO1 biofilm formation – strain PAO1, LB-PBS medium, absorbance 600 nm, primary screen (AID 1176). Note: test concentration not given here. The note with it: P. aeruginosa PAO1 growth/biofilm, A600, 12 h; higher = more signal.
Assay [16] can be described thus: growth modulation of vineyard yeast isolate – strain RM11-1a, OD600, basal, 24 h, primary screen (AID 1177).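 Note: cultures grown under basal conditions with no added stressor; test concentration not given here.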 As to conditions: S. cerevisiae RM11-1a growth, OD600, 24 h; higher = more signal, called active from +8 up or from −8 down.
Assay [17] is described as follows: growth of efflux-deficient E. coli DRC39 – strain DRC39, OD650, 24 h, E. coli filamentation inducers, primary screen (AID 1178).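 Note: growth measured as culture turbidity by optical density at 650 nm; test concentration not given here.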 The note with it: E. coli DRC39 acrAB, higher = more signal, called active from +8 up or from −8 down.
Assay [18] can be described thus: growth of efflux-deficient E. coli DRC39 – strain DRC39, OD650, 48 h, E. coli filamentation inducers, primary screen (AID 1179).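 Note: screen aims at cell division blockers that make cells filament.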 The note with it: E. coli DRC39 delta-acrAB growth, higher = more signal, called active from +8 up or from −8 down.
The nature of assay [19]: viability profiling in RPMI8226 myeloma cells – cell-based, resazurin fluorescence, basal, 24 h, PK04 Diversity Set, profiling panel (AID 1180).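 Note: RPMI8826 multiple myeloma cell line at 5000 cells per well; test concentration not given here.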 As to conditions: higher = more signal.
In assay [20] the target is E3 ubiquitin-protein ligase XIAP (Homo sapiens) (UniProt P98170). The assay can be described thus: small molecules binding XIAP protein – biophysical, small-molecule microarray, fluorescence 635 nm, primary screen (AID 1181).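 Note: score merges 667 nm emission and signal to noise over triplicate slides.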 As to conditions: higher = more signal.
Chain of E3 ubiquitin-protein ligase XIAP (Homo sapiens) (P98170 whole entry, looked up): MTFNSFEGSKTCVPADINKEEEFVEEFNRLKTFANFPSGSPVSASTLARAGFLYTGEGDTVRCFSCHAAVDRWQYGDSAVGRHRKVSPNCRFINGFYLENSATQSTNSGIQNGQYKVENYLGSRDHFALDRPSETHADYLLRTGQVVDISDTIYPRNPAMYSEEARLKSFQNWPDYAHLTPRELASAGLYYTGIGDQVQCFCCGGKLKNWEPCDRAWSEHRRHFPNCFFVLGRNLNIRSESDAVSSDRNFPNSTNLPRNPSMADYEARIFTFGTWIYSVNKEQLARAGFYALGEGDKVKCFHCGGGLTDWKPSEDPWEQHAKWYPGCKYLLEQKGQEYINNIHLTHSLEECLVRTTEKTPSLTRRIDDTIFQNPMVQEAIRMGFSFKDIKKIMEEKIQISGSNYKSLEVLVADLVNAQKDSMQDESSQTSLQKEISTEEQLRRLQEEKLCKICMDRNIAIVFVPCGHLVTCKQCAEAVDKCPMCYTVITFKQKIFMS

Take `CO[C@H]1O[C@H](CO)[C@@H](OC(=O)CCc2ccccc2)[C@@H]2OC(=O)[C@@H](Cc3ccc4ccccc4c3)C/C=C/C[C@H](Cc3ccc4ccccc4c3)C(=O)O[C@@H]12`: the z-score in [1] is 1.39; in [2], 0.284; in assay [3], 1.27; in [4], -0.52; in assay [5] it was 0.0085; in assay [6], 0.111. The z-score was 0.945 (inactive) in [7]; 0.761 in assay [8]; 0.0944 in [9]; -1.39 (inactive) in assay [10]; -0.826 in assay [11]; -0.998 (inactive) in assay [12]. Moreover, the z-score in assay [13] is -0.333 (inactive); in assay [15], -0.0558 (inactive); in assay [16] it was -1.11 (inactive); in [17], 0.552 (inactive); in assay [18], 0.9 (inactive); in assay [19] it was -0.591. Also, the values for the composite z-score in assay [14] and in assay [20] were -1.32 (inactive) and 0.0302, respectively.
With `COCCCNC(=O)[C@@]1(Cc2ccccc2I)c2ccccc2C(=O)N(C2CCCCC2)[C@H]1c1ccc(CO)cc1`, the z-score was -0.126 in assay [1]; 0.2 in [2]; -0.335 in assay [3]; -0.339 in assay [4]; -0.0802 in [5]; 1.29 in assay [6]. Also, the z-score in [7] is -0.276 (inactive); in assay [8], -0.794; in assay [9] it was -1.01; in assay [10], 1.59 (inactive); in assay [11], 1.12; in [12], -0.6 (inactive). For the same molecule, the z-score in [13] is 0.28 (inactive); in assay [15], 1.13 (inactive); in assay [16], -0.244 (inactive); in assay [17], 0.319 (inactive); in assay [18] it was 0.26 (inactive); in assay [19], 0.448. The composite z-score was 0.154 (inactive) in [14] and -0.0343 in assay [20].
Regarding `C=C(C(=O)CC[C@@H](OC(=O)c1ccccc1-c1ccccc1C(=O)O)c1ccc(OCCO)cc1)C(C)C`, the z-score is -0.514 in [1]; 0.517 in assay [2]; 0.654 in [3]; -3.22 in assay [4]; -2.98 in [5]; -0.556 in [6]. Further, the z-score in [7] was -1.2 (inactive); in [8], -0.787; in assay [9] it was -0.547; in assay [10] it was -0.0237 (inactive); in assay [11], -0.304; in assay [12], -1.3 (inactive). Moreover, the z-score in assay [13] was 0.089 (inactive); in [15], 0.85 (inactive); in assay [16] it was -0.718 (inactive); in assay [17] it was -0.166 (inactive); in [18] it was -0.135 (inactive); in [19] it was 0.488. The composite z-score is -1.29 (inactive) in assay [14] and -0.101 in [20].
`CC(C)c1ccc(NN2C(C(O)C3CCCCC3)C=CC3C(=O)N(c4ccccc4)C(=O)C32)cc1` (stereo not given): the z-score in [1] is 0.19; in [2], -1.19; in assay [3], 1.41; in assay [4], -0.381; in assay [5], -0.886; in [6], -1.49. The z-score in assay [7] was -0.176 (inactive); in assay [8], 0.227; in [9] it was -1.36; in assay [10] it was -0.519 (inactive); in [11] it was -0.454; in assay [12], -0.618 (inactive). The z-score in [13] is -1.12 (inactive); in assay [15] it was 1.52 (inactive); in assay [16], 0.409 (inactive); in [17] it was -0.148 (inactive); in assay [18], 0.51 (inactive); in assay [19], -0.675. Further, the values for the composite z-score in assay [14] and in assay [20] were -0.74 (inactive) and 0.0471, respectively.
With `CC(C)C(=C=CC[C@H](O)c1cccc(OCCO)c1)C[C@H](O)c1ccccn1`, the z-score in [1] was 1.65; in [2], -0.0875; in [3], 0.731; in assay [4] it was 0.301; in assay [5], 0.942; in assay [6], 0.807. For the same molecule, the z-score in [7] is 0.259 (inactive); in assay [8], 0.509; in assay [9], -0.803; in assay [10] it was 1.26 (inactive); in [11], 1.91; in [12] it was 0.589 (inactive). Moreover, the z-score in [13] was 0.106 (inactive); in assay [15], 0.625 (inactive); in [16], -0.69 (inactive); in assay [17] it was 1.61 (inactive); in assay [18] it was 1.5 (inactive); in assay [19], 0.681. The composite z-score was -0.332 (inactive) in assay [14] and 0.0436 in assay [20].
`C=CCNC(=O)[C@H]1[C@@H]2C(=O)O[C@@H](c3ccccc3)[C@@H](c3ccccc3)N2[C@@H](c2ccc(O)cc2)[C@]12C(=O)Nc1ccccc12`: the z-score was 1.94 in assay [1]; 0.816 in assay [2]; 1.51 in assay [3]; -0.0148 in assay [4]; -0.836 in [5]; -0.948 in assay [6]. In addition, the z-score in assay [7] is -0.586 (inactive); in assay [8], 0.105; in assay [9] it was 0.24; in assay [10], 0.552 (inactive); in [11] it was 0.715; in [12], -0.842 (inactive). The z-score is 0.557 (inactive) in [13]; 1.15 (inactive) in assay [15]; 1.76 (inactive) in assay [16]; 0.691 (inactive) in [17]; 0.975 (inactive) in assay [18]; -1.34 in assay [19]. Moreover, the composite z-score was 0.776 (inactive) in assay [14] and -0.144 in assay [20].
For the molecule `N#Cc1ccc(NN2C(C(O)c3ccc(B(O)O)cc3)C=CC3CN(c4ccccc4)C(=O)C32)cc1` (stereo not given), the z-score in assay [1] is 0.222; in assay [2], -0.463; in [3], -0.35; in [4], -0.104; in assay [5], -1.29; in assay [6], -2.14. In addition, the z-score in [7] is -0.643 (inactive); in assay [8], -0.0762; in assay [9], -0.696; in [10], 0.238 (inactive); in assay [11], -0.595; in assay [12] it was -15.4 (active). Also, the z-score in assay [13] is -1.25 (inactive); in [15], 0.475 (inactive); in [16], 1.56 (inactive); in [17], 0.898 (inactive); in assay [18], 0.934 (inactive); in assay [19], -0.662. The composite z-score in assay [14] was -0.883 (inactive); in assay [20] it was -0.0917.
